# Laboratory results as given in PubChem BioAssay AID620 (Sanford-Burnham Center for Chemical Genomics, 2007).
# The whole screen tested about 87,000 compounds, of which about 360 (0.41%) were called active. Only a selection was taken, and actives are over-represented in it overall. Values without a mark were called inactive. Cut-off read from the data, not from the text of the source: active = cytotoxicity above about 50%; inactive = the rest.
# Test: cytotoxicity in HT1080 fibrosarcoma cells, cell-based, fluorescence readout (AID 620);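 note: cells exposed to compound overnight then 4 h with Alamar Blue; 0% = vehicle DMSO and 100% = killing control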
# Conditions: HT1080 viability, at 10 µM, stronger effect = higher value
row,SMILES,cytotoxicity
1,CC(=O)Nc1ccc(S(=O)(=O)NC(CC(=O)N2CCC3(CC2)OCCO3)C(C)C)cc1 (stereo not given),4.2%
2,COc1ccc(CCNC(C)CCc2ccc(OC)cc2)cc1 (stereo not given),-9.1%
3,CCC(=NC1CC1)c1c(O)n(C2CCCCC2)c(=O)[nH]c1=O,15.1%
4,CCCN1CC(C)C(OC(C)=O)(c2ccccc2)CC1C (stereo not given),1.2%
5,C[C@H]1CCC[C@@H](O)CCC/C=C/c2cc(O)cc(O)c2C(=O)O1,12.8%
6,COC(=O)[C@@H]1[C@@H](C(=O)OC)C2(c3ccccc3-c3ccccc32)N(c2ccc(Cl)cc2)N1C#N,2.6%
7,C[C@H]1CCCC(=O)CCC/C=C/c2cc(O)cc(O)c2C(=O)O1,-0.7%
8,CCOC(=O)C1SC2(C(F)F)CC1(O)c1c(c(OC)c3occc3c1OC)O2 (stereo not given),5.2%
9,O=C1CC(N2CCC(n3c(=O)[nH]c4ccccc43)CC2)C(=O)N1c1ccc(F)cc1 (stereo not given),2%
10,COc1ccc(C2C(C(=O)N3CCC4(CC3)OCCO4)c3cc(OC)c(OC)cc3C(=O)N2C)cc1 (stereo not given),-12.7%
11,CC(C)CCP(=O)(O)c1ccccc1,0.8%
12,CCN(CC)c1ccc(N=Cc2c(O)n(-c3ccc(OC)cc3)c(=O)[nH]c2=O)cc1,0.4%
13,O=C1CN=C(c2ccccc2)c2oc3ccc(Br)cc3c2N1,8.1%
14,CC(=O)c1cccc(NC2=NCC(C)S2)c1 (stereo not given),1.4%
15,CCOP(=O)(C#CC(C)(C)C)C(O)(c1ccccc1)C(F)(F)F (stereo not given),6.8%
16,CC1=CC(=C2C(=O)NC(=S)NC2=O)C=C(C(F)(F)F)N1C,1.5%
17,COC(=O)C[C@]1(C(=O)OC)CN(C#N)N(c2ccc(Cl)cc2)C12c1ccccc1-c1ccccc12,93.9% (active)
18,O=C(CN1C2CCC1CC(O)(c1cccnc1)C2)Nc1ccc2c(c1)OCO2 (stereo not given),2.5%
19,COc1ccc(C2NCc3ccc4c(c3-n3cccc32)OCO4)cc1O (stereo not given),67.8% (active)
20,CCOC(=O)c1c(C)n(CCN2CCN(C)CC2)c2ccc(OC)cc12,9.6%

row,SMILES,cytotoxicity
1,c1cc2n(c1)-c1c(ccc3c1OCO3)CNC2c1ccc2c(c1)OCO2 (stereo not given),3.4%
2,CCOC(=O)C1C(=O)NC23CCCC2C1c1ccccc1O3 (stereo not given),13.5%
3,CCC(=NCCc1c[nH]c2ccccc12)c1c(O)n(C)c(=O)n(C)c1=O,3.2%
4,Cc1cccc(-n2c(O)c(C=NCCCN3CCOCC3)c(=O)[nH]c2=O)c1C,-0.3%
5,COc1cccc(OC)c1C1=NCC(=O)Nc2c1oc1ccc(Br)cc21,64.8% (active)
6,Cc1nc2c(=O)n(C)c(=O)nc-2n(C)n1,103% (active)
7,COC(=O)C1CN(C#N)N(c2ccc(Cl)cc2)C12c1ccccc1-c1ccccc12 (stereo not given),84.3% (active)
8,CCC(=Nc1ccc2c(c1)CCC2)c1c(O)n(C2CCCCC2)c(=O)[nH]c1=O,-1.6%
9,O=c1c2ccccc2[nH]c(=S)n1-c1ccc2c(c1)OCO2,-0.8%
10,COC(=O)CC1NC2CCCCC2NC1=O (stereo not given),3.2%
11,COc1ccc(C2NCc3ccc4c(c3-n3cccc32)OCO4)cc1OC (stereo not given),-2.8%
12,OC1(CN2CCOCC2)C2CC3CC(C2)CC1C3 (stereo not given),-20.1%
13,O=C(Nc1ccc(Cl)cc1)Nc1nccs1,61.1% (active)
14,C[C@H]1CCC/C=C/C2C[C@H](O)CC2[C@H](O)/C=C/C(=O)O1 (stereo not given in full),83.3% (active)
15,CCCCn1c(=O)c(C(=O)NCc2ccncc2)c(O)c2ccccc21,4.9%
16,C=CCn1c(O)c(C=NCCCOc2ccc(CC)cc2)c(=O)[nH]c1=S,-6.1%
17,COc1ccccc1N1C(=O)NC(=O)C(CCc2ccncc2)(CCc2ccncc2)C1=O,-6.4%
18,CON(C)C(=O)Nc1ccc(Cl)cc1,1.8%
19,O=c1[nH]c2ccccc2n1C1CCN(CCCC(c2ccc(F)cc2)c2ccc(F)cc2)CC1,91.3% (active)
20,O=C1CC(N2CCC(n3c(=O)[nH]c4ccccc43)CC2)C(=O)N1Cc1ccccc1 (stereo not given),13.4%
